This note sets out measurements from ChEMBL document CHEMBL3988442, “University of Dundee, Small-Polar-MMV Screening Library” (2021).

Values joined by “and” are separate entries in the source; they are usually repeats but may differ in a detail not shown here. Equal values may be shown once. The whole screen tested about 34,000 compounds, of which about 290 (0.85%) showed an effect of 50% or more. This excerpt belongs to a sample that is enriched for strong results.

The assay deals with Plasmodium falciparum. The assay can be described thus: Plasmodium falciparum sporozoite viability assay. The format is functional, organism-based. The arrangement: scale not given: in the data most compounds retested in dose-response had high values.

With `CC(C)c1n[nH]c(C2CN(C(=O)c3cc(C4CC4)on3)CCO2)n1` (configuration not stated), the “Percent Effect” value is -9.758%.

As for `CC1CN(CC(=O)Nc2nccs2)CCN1Cc1nccn1C` (configuration not stated), the “Percent Effect” value was -1.162%.

Consider `COC(=O)[C@@H]1CN(C(=O)c2cscn2)C[C@H]1c1ccc(OC)cc1`, for which the “Percent Effect” value amounted to 5.827%.

Turning to `CCOC(=O)C1CCCN(c2ccc(-c3nc(C)no3)cn2)C1` (configuration not stated), the “Percent Effect” value was -0.4292%. On the same count and under the same terms, then `O=C(c1ccc(-n2cccn2)nc1)N1CCC(c2ccn[nH]2)C1` (configuration not stated), with -0.6869%; and `Cc1oc(C)c(C(=O)NCc2ccccc2CN(C)C)c1C`, with 1.894%. Take `CCn1ncc2c1CCCC2NCc1cccc2c1OCO2` (configuration not stated): for the setting “10 mM as filed; unlikely as a test dose”, the “Percent Effect” value is 87.89% and 80.38% and 88.9%. As for `CC(C)(C)n1ncc2c1CCCC2NCc1cccc2c1OCO2` (configuration not stated), the “Percent Effect” value (10 mM as filed; unlikely as a test dose) is 74.58% and 37.95% and 70.91%. Consider `CC(=O)Nc1nc(C(=O)N2CCCCC2Cn2cc(C)cn2)cs1` (configuration not stated), for which the “Percent Effect” value is -12.14%. For the compound `CSc1cc2c(cc1NC(=O)NCC1CCOC1)OCCO2` (configuration not stated), where the note is “10 mM as filed; unlikely as a test dose”, the “Percent Effect” value was 105.7% and 100.9% and 97.86%. As to `CN(CC(=O)NCC(F)(F)F)Cc1nc2c(s1)CCCC2`, the “Percent Effect” value (10 mM as filed; unlikely as a test dose) was 29.9% and 31.57%. Take `Cc1cnn(CC2CCCN2C(=O)Cc2c(C)noc2Cl)c1` (configuration not stated): the “Percent Effect” value was found to be 8.684%. The same measure, in the same setting: the result for `CSCc1cc(F)ccc1CNC(=O)N1CCOCC1` reads 1.579%; that for `O=C(NCCCO)c1cnc(-c2ccccc2)nc1O`, -8.71%. Take `COc1ccc(-c2noc(-c3ccc(N4CCC[C@H]4CO)nc3)n2)cc1`: under “10 mM as filed; unlikely as a test dose”, the “Percent Effect” value was 49.77% and 66.78% and 41.57%. Regarding `CCOc1ncccc1NC(=O)Nc1c(C)nn(C(C)C)c1C`, the “Percent Effect” value is reported as 2.999%. With `OC1CCCOC12CCN(CCCOc1ccccc1F)CC2` (configuration not stated), the “Percent Effect” value was determined as 2.153%. On to `Cc1cc(C(F)(F)F)n2nc(C3CCN(S(C)(=O)=O)CC3)cc2n1`, for which the “Percent Effect” value (10 mM as filed; unlikely as a test dose) was -9.274% and -13.96% and -8.495%. Consider `O=C(Nc1cc(C2CCOCC2)[nH]n1)c1cscn1`, for which the “Percent Effect” value was determined as 17.19%. On to `Cc1cc(C)nc(C2CCN(C(=O)c3cnc(N(C)C)nc3)C2)n1` (configuration not stated), for which the “Percent Effect” value is on record as -0.8427%.

Turning to `Cc1ccc(-c2cccc(CC3(C(=O)O)CCOCC3)c2)c(C)c1`, the “Percent Effect” value was determined as -5.038%.

For `CCc1cc(O)nc(C2CCCN2C(=O)c2cc(CC)on2)n1` (configuration not stated), the “Percent Effect” value is 0.3331%. Still for that read-out and setting: the result for `OCC1CCCN1c1cc(N2CCc3ccccc3C2)ncn1` (configuration not stated) reads 3.468%; that for `CN(C)c1cc(N2CCN(c3ccccn3)CC2)ncn1`, -18.98%. The same measure, in the same setting: then `CCC(=O)N1CC[C@H](O)[C@@H]1Cc1ccccc1`, with -1.986%. On to `Cn1c(C2CC2)nc2c1CCN(Cc1nc(-c3ccsc3)no1)C2`, for which, where the note is “10 mM as filed; unlikely as a test dose”, the “Percent Effect” value was 19.95% and 27.05% and 21.39%. Still for that read-out and setting: the result for `NC(=O)c1ccc(NC(=O)Cn2cc(I)cn2)cc1` reads 84.67% and 86.35% and 89.46%; that for `COCCn1cc(CC(=O)Nc2nc3c(s2)CCC3)c2ccccc21`, 1.19% and -4.41% and -3.323%. Turning to `COCCc1noc(CN2CCCC2Cn2nc(C)nc2C)n1` (configuration not stated), the “Percent Effect” value was 16.37%.

As for `OCC1CCCN1c1cc(NCc2ccsc2)ncn1` (configuration not stated), the “Percent Effect” value is 11.95%. Same read-out and setting: then `Cc1ccoc1C(=O)NC1CCN(C(=O)Nc2ccccn2)CC1`, with 4.048%; and `COc1ccc(NC(=O)c2cnc(C3CCN(C)CC3)nc2C)cc1`, with -1.219%. For `O=C(CN1CCC(c2cc(=O)n3c(n2)CCCCC3)CC1)N1CCCC1`, the “Percent Effect” value was -0.7803%.

Consider `Cc1cccc(CN2CCCn3c(nnc3CN3CCCC3=O)C2)n1.O=C(O)C(F)(F)F`, for which the “Percent Effect” value is reported as -1.313%. Turning to `Cc1ccc(Nc2nccc(C3CCN(C(=O)CO)C3)n2)nc1` (configuration not stated), where the note is “10 mM as filed; unlikely as a test dose”, the “Percent Effect” value was -6.369% and -30.39% and -30.26%. The same measure, in the same setting: then `c1cc(-c2cn[nH]c2)ncc1CN1CCCCC1`, with -7.187% and -9.51%. Take `O=C(N[C@@H]1CN(Cc2ccc3cc[nH]c3c2)C[C@H]1O)c1cnccn1`: the “Percent Effect” value is -1.172%.

As for `CCc1cc(C(=O)N2CCc3nc4c(C)csc4c(=O)n3CC2)on1`, the “Percent Effect” value is given as -3.013%. With `Cc1ccc(Sc2ccc(N3CCC(C(=O)O)CC3)nn2)cc1`, the “Percent Effect” value (10 mM as filed; unlikely as a test dose) was 64.84% and 62.96%. In the case of `Cc1cc(C(=O)O)cc(S(=O)(=O)Nc2ccc3c(c2)OCCCO3)c1C`, the “Percent Effect” value (10 mM as filed; unlikely as a test dose) is 3.546% and -0.5757% and 17.55%. Consider `COc1cccc(OCC2CCCN(C3CCN(C(C)=O)CC3)C2)c1` (configuration not stated), for which the “Percent Effect” value (10 mM as filed; unlikely as a test dose) was -11.14% and -12.8% and -12.12%.

Turning to `CC(=O)NCCC(=O)NCc1cc(Br)ccc1OC(F)F`, the “Percent Effect” value stood at -22.55%. Consider `CCc1ccc(CN2CCCCC2c2n[nH]cc2-c2cc(C)no2)cc1.Cl` (configuration not stated), for which the “Percent Effect” value (10 mM as filed; unlikely as a test dose) was 63.83% and 48.62% and 58.14%. Still for that read-out and setting: the result for `Cc1ccc(-c2nnc(CN3CCc4cnc(C)nc4C3)o2)cc1` reads 3.206% and -6.075% and -3.091%. The same measure, in the same setting: the result for `CC(C)c1nc2cc(NC(=O)c3n[nH]c4c3CCC4)ccc2n1C` reads 73.89% and 87.21%. The same measure, in the same setting: the result for `OC1CCN(c2ccccc2NCc2nc(-c3cccs3)no2)CC1` reads 22.91% and 47.25% and 30.27%; that for `O=C1NCCN2CCN(C(=O)Nc3ccc(-c4ccccc4)cc3)CC12` (configuration not stated), -23.97% and -24.61%.
